For 39 molecules, Inhibition results are on record in ChEMBL document CHEMBL4513135, “CO-ADD screening of IQOG CSIS (Spain) compounds”.

Results with a measured potency or affinity are listed apart.

In this assay the test system is Cryptococcus neoformans. As to conditions: Concentration 32 ug.mL-1; ASSAY_TEST Inhibition of Fungal Growth; detection method Resazurin; Absorption (OD600-OD570); plate type 384well; NBS; CORNING #3640.
One may read the Inhibition as the relative decrease from the control value, in per cent. Regarding `CN(C)c1nc(N)c(C#N)c(-c2ccccc2)c1C#N`, the Inhibition is given as -0.79%. Under `C#CCNC(=O)c1cc2cc(OCCCC3CCN(Cc4ccccc4)CC3)ccc2[nH]1` stands -106.43%. The value for `CSC1=NC(=Cc2cn(C)c3ccccc23)C(=O)N1C` was -7.7%. On to `CCOC(=O)/C(=C\c1ccccc1)C(=O)c1ccccc1`, for which the Inhibition was -2.93%. Under `CN(C)c1nc(Cl)c(C#N)c(-c2ccccc2)c1C#N` stands -9.38%. The value for `Cc1nc(Nc2ccccc2)c2cnn(-c3ccccc3)c2n1` was -5.65%; that for `COc1ccc(C2c3c(nc4c(c3N)CCCC4)Oc3ccc4ccccc4c32)cc1` (centres undefined) was 1.85%; that for `CC(=O)Nc1nc(Cl)c(C#N)c(-c2ccccc2)c1C#N` was -41.58%.

Turning to `C#CCN(C)c1nc(OC)c(C#N)cc1C#N`, the Inhibition is -43.21%. The value for `O=C(O)C(=Cc1ccccc1)NC(=O)c1ccccc1` was -6.77%. The value for `CC(C)CC(C)NNC(=O)c1cc2ccccc2[nH]1` (centres undefined) was -6.14%; that for `N#CC1(Br)C(=NBr)Oc2c(ccc3ccccc23)C1c1ccccc1[N+](=O)[O-]` (centres undefined) was -80.63%. Under `Cn1c(C(=O)O)cc2cc(OCCCC3CCN(Cc4ccccc4)CC3)ccc21` stands -100.02%; under `Cn1cc(C=O)c2ccccc21`, -4.31%; under `C#CCN(C)Cc1cc2cc(O)ccc2n1C.Cl`, -73.69%. For `COC1=C(C#N)C(c2ccccc2)C(C=O)=C(Cl)N1` (centres undefined), the Inhibition is -31.69%. Under `NNC(=O)c1c[nH]c2ccc(OCc3ccccc3)cc12` stands 0.02%. The value for `CN(C)c1ccc(C(=NNC(=O)c2cc3ccccc3[nH]2)c2ccc(N(C)C)cc2)cc1` was -8.51%; that for `CCCCNNC(=O)c1cc2ccccc2[nH]1` was -1.71%; that for `COc1ccccc1-c1c(C#N)c(=O)oc2c1ccc1ccccc12` was -7.79%. The value for `Nc1c2c(nc3ccc([N+](=O)[O-])cc13)CCCC2` was -74.97%; that for `O=C(O)/C(=C\c1ccccc1)NC(=O)c1ccccc1` was -3.88%; that for `Cl.ClCCCC1CCNCC1` was -2.91%. For `COc1ccc2cc(C3C(C(C)=O)=C(C)Oc4nc5c(c(N)c43)CCCCC5)c(Cl)nc2c1` (centres undefined), the Inhibition is recorded as -8.4%. The value for `COc1cccc(C2c3c(ccc4ccccc34)OC(=NBr)C2(Br)C#N)c1` (centres undefined) was -22.56%. Under `N#C/C(=C\c1ccccc1)C(=O)c1ccccc1` stands 5.95%; under `COc1ccc2cc(C=O)c(Cl)nc2c1`, 26.83%; under `CCOC(=O)/C(C#N)=C\c1ccc(C)cc1`, -4.89%.

As for `CC/C(C)=N/NC(=O)Cc1c[nH]c2ccccc12`, the Inhibition was -5.32%.

In the case of `N#CC1=C(N)Oc2c(ccc3ccccc23)C1c1cccc([N+](=O)[O-])c1` (centres undefined), the Inhibition is reported as -36.01%.

Take `CCOC(=O)C1=C(C)Oc2nc3c(c(N)c2C1c1nccn1C)CCC3` (centres undefined): the Inhibition was -84.25%. Under `N#Cc1cc(C#N)c(N2CCC(O)CC2)nc1N` stands -52.44%.

As for `Nc1c2c(nc3c1C(c1ccc([N+](=O)[O-])cc1)c1c(ccc4ccccc14)O3)CCCC2` (centres undefined), the Inhibition is reported as -0.47%. On to `CCOC(=O)N/N=C/c1ccccc1`, for which the Inhibition is -5.96%. The value for `Cn1cc(/C=C2\NC(=S)NC2=O)c2ccccc21` was -4.32%; that for `Cc1nc(Nc2ccccc2)c2c(C)nn(-c3ccccc3)c2n1` was -3.19%. The value for `N#CC1=C(Cl)Oc2c(ccc3ccccc23)C1c1ccccc1` (centres undefined) was -59.47%.

As for `N#Cc1ccc(Br)cc1N`, the Inhibition was -4.02%. Under `CC1=NC(=Cc2ccccc2)C(=O)S1` stands -6.24%.
